Among all 350,000 compounds or so, about 180 (0.051%) were called active.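 How the source made its calls: active means mean inhibition across replicates of 30% or more, whatever share of single replicates reach that level; inconclusive means mean inhibition below 30% while every single replicate reaches 30%; inactive means the rest.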 What follows is part of a selection rich in actives, with near analogues and random picks from the rest.
Biological target: Protein disulfide-isomerase (Homo sapiens) (UniProt P07237)
Assay: inhibitors of human PDI, primary screen, biochemical, turbidity, single point, plate reader (AID 588391);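 further: absorbance from insulin aggregation driven by PDI reduction with DTT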
Conditions: PDI insulin aggregation turbidity, A650, 90 min; at 10 µM; hits give high values

Protein disulfide-isomerase (Homo sapiens), sequence (P07237 whole entry, looked up): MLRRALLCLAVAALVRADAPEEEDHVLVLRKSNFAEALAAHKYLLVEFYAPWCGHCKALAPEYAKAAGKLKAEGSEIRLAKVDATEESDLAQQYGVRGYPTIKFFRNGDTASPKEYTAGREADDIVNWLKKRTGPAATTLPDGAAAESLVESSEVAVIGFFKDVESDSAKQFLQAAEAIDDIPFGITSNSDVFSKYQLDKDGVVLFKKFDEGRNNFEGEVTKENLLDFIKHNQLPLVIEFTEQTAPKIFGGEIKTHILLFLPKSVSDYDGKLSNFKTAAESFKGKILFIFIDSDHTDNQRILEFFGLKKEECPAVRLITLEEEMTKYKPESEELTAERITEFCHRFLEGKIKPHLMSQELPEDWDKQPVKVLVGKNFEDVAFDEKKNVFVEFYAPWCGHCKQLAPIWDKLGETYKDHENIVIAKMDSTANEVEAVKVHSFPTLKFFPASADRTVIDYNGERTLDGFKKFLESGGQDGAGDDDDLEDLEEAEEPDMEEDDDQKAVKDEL

Compound	inhibition
COc1ccc2[nH]c3c(C)c4cc[n+](C)cc4c(C)c3c2c1	46.3% (active)
CCCOc1ccc(F)cc1-c1cc(C(=O)Nc2ccc(F)cc2)[nH]n1	5.38% (inactive)
O=C(NCc1cccc(C(F)(F)F)c1)c1ccc2sc(COCCO)nc2c1	-1.75% (inactive)
CC1(C(=O)NCc2ccc3c(c2)OCO3)CCN1C(=O)Cc1cccs1 (stereo not given)	-7.14% (inactive)
CC(=O)Nc1cccc(-c2cc(NC=O)c3ncc(-c4ccc(F)c(Cl)c4)n3c2)c1	-0.607% (inactive)
COc1cc(F)ccc1-c1cc(C(=O)NCC2CCCCC2)[nH]n1	25% (inactive)
Cc1nc(C(F)(F)F)ccc1C(=O)N1CCC1(C)C(=O)NS(=O)(=O)c1ccc(F)cc1F (stereo not given)	-2.79% (inactive)
COc1cc(NC(=O)c2cc(-c3ccc(F)cc3OC(C)C)n[nH]2)cc(OC)c1OC	-4.94% (inactive)
CCOC(=O)c1c(CN(C)C)n(-c2ccccc2)c2cc(Br)c(O)cc12	39.9% (active)
CCc1nc2ccc(C(=O)Nc3cccc(OC)c3)cn2c1N(CCC(C)C)CCN(C)C	7.59% (inactive)
COc1ccc(CNC(=O)c2ccc(-c3cccnc3)c3ccoc23)cc1OC	-14.5% (inactive)
CCOC(=O)c1ccccc1NC(=O)COC(=O)C(Cc1c[nH]c2ccccc12)NC(C)=O (stereo not given)	5.96% (inactive)
CCCC(=O)N1CCC1(C)C(=O)NS(=O)(=O)c1ccc(Cl)cc1 (stereo not given)	9.48% (inactive)
CCN(CCN(C)C)C(=O)c1ccc2nc(C)c(N(C)C(=O)CCc3ccccc3)n2c1	5.52% (inactive)
CC(C)c1cccc(-c2csc(C(O)c3ccccc3)n2)c1 (stereo not given)	4.52% (inactive)
CC(C)NC(=O)C1(C)CCCCCN1C(=O)c1ccc(-c2ccccc2)cc1 (stereo not given)	0.373% (inactive)
COc1ccc(C(=O)N2CCCCC2c2cc(C(=O)Nc3ccccc3)no2)cc1 (stereo not given)	-4.91% (inactive)
O=C(NCc1ccc(F)cc1)c1cc(C2CCCCN2C(=O)c2cccs2)on1 (stereo not given)	-0.163% (inactive)
O=C(/C=C/c1ccc(Cl)cc1)N1CCN(c2ccccc2[N+](=O)[O-])CC1	-3.05% (inactive)
Cc1ccc(Cn2c(C)c(C(=O)NCc3ccccc3C(F)(F)F)sc2=O)cc1	-2.82% (inactive)
CCCS(=O)(=O)NC(=O)C1(C)CCCN(C(=O)c2cccs2)C1 (stereo not given)	5.08% (inactive)
CC(C)Nc1nc(NCCOc2ccccc2Cl)c2sccc2n1	0.492% (inactive)
O=C(Nc1ccc(Cl)c(C(F)(F)F)c1)C1Cc2c(-c3ccccc3Oc3ccccc3)ccnc2O1 (stereo not given)	-5.07% (inactive)
CC1(Cc2cccc(C#N)c2)C(=O)Nc2ccc(-c3cccc(C(F)(F)F)c3)cc21 (stereo not given)	10.6% (inactive)
Cc1nc2c(OCc3cccc(Cl)c3)cccn2c1N(C)CC1CC1	4.97% (inactive)

From PubChem BioAssay AID588391 (Broad Institute, 2011)
